# Bioassay records as filed in PubChem BioAssay.
# Only some compounds are listed: those with a hit (about 2.8% of all), similar ones and a draw of the others.
# PglD DTNB: inhibitors of Campylobacter jejuni PglD acetyltransferase; purified PglD enzyme, DTNB colorimetric CoA detection; inhibition, % at 12.5 µM; 360,000 tested, 0.098% active; in the data active means inhibition above about 16%, passing the limit was not always enough
# PvdQ inh: blocks Pseudomonas aeruginosa PvdQ acylase activity. purified PvdQ acylase, fluorescence plate reader. inhibition, % at 10 µM. 340,000 tested, 0.063% active. AID 488965; in the data active means inhibition above about 30%, passing the limit was not always enough;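 further: 0% = vehicle neutral wells and 100% = reference inhibitor wells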
# FGF22 binding: shifts melting point of recombinant human FGF22. 340,000 tested, 1.5% active. activity (Tm shift, normalised), % at 9.99 µM. recombinant FGF22 thermal shift, SYPRO orange fluorescence; percent of sucrose octasulfate shift, DMSO zero. Q9HCT0. AID 651658;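 active means mean Tm shift, scaled 0 neutral to 100 positive control, at about 1.3% or above, every replicate too, limit read from the data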
# Target sequence (Q9HCT0 whole entry, looked up): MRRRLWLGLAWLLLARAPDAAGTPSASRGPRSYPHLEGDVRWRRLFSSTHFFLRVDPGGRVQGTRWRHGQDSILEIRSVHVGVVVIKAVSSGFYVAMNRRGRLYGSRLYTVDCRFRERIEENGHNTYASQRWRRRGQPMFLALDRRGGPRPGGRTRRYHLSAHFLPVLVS
# CDK5 p35 inh: blocks human CDK5/p35 kinase activity. Q00535+Q15078. Recombinant CDK5/p35, ADP-Glo luminescence, 60 min. inhibition, % at 10 µM. 330,000 tested, 0.01% active;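 active means highest replicate inhibition of at least 50% and at least 75% of replicates reaching 50%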;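 further: plate controls were DMSO neutral control for no effect and GW8510 at 10 µM for full effect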
# dFosB activator: mouse delta FosB homodimer activation; P13346; 340,000 tested, 0.99% active; activation, % at 25 µM; purified delta FosB, TAMRA-CDK5 oligo fluorescence polarization; percent of positive-control signal above neutral wells;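 active means mean activation above about 17%, with every replicate also reaching it, limit read from the data, passing the limit was not always enough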
# Target sequence (P13346 whole entry, looked up): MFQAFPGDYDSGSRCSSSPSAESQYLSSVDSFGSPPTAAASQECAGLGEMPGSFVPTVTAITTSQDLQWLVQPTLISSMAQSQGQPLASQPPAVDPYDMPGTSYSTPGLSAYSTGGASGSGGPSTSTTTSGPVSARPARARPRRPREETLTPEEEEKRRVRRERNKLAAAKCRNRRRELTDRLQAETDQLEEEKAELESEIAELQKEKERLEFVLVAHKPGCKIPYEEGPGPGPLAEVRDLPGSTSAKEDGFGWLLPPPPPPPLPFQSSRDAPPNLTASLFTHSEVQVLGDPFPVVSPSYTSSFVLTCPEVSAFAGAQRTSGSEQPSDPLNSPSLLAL
# SIRT5 block: inhibitors of human sirtuin-5 desuccinylase; Q9NXA8; Purified SirT5, succinyl-peptide AMC, trypsin-coupled fluorescence; inhibition, % at 15 µM; 330,000 tested, 1.1% active; AID 652115; in the data active means inhibition above about 15%
# An asterisk follows results filed as active; . = not tested or not shown.
SMILES,PglD DTNB,PvdQ inh,FGF22 binding,CDK5 p35 inh,dFosB activator,SIRT5 block
CCCC(=O)NC(=S)Nc1cccc(-c2nc3ncccc3o2)c1,.,-3,43*,0,-15,-2
C[C@@H]1CN([C@H](C)CO)C(=O)c2cccc(NC(=O)C3CC3)c2O[C@@H]1CN(C)Cc1ccncc1,0,.,0,.,.,1
C[C@H](NC(=O)C[C@@H]1CC[C@H](NC(=O)c2cccnc2)[C@H](CO)O1)c1ccccc1,-9,.,0,.,.,1
C[C@@H]1CN([C@@H](C)CO)C(=O)c2c(c3ccccc3n2C)-c2ccccc2CO[C@@H]1CN(C)C(=O)[C@H](C)c1ccccc1,.,.,0,.,.,20*
Cc1ccsc1/C=N/NC(=O)c1c[nH]c2ccccc12,1,0,.,3,-8,.
CCn1ccnc1CN(C)Cc1cn(-c2ccccc2)nc1-c1ccc(OC)cc1F,0,-6,45*,0,-11,-2
COc1cccc(/C=N/NC(=O)C(=O)N/N=C/c2cccc(OC)c2O)c1O,.,-15,0,0,11,0
Cc1ccc(S(=O)(=O)Nc2ccc3cn[nH]c3c2)cc1C,-7,.,44*,.,.,.
COc1ccc(-n2c(C)cc(-c3csc(N)n3)c2C)cc1,6,-5,.,0,25*,.
CCc1ccc2[nH]c3nc(SCc4nnc(-c5ccccc5)o4)nnc3c2c1,-4,-19,0,2,8,1
C[C@@H]1CCCCO[C@H](CN(C)C(=O)CCC(F)(F)F)[C@@H](C)CN([C@@H](C)CO)C(=O)c2cc(NC(=O)C3CCCCC3)ccc2O1,2,.,0,.,.,18*
O=C(Cc1ccccc1)NC1CCN(Cc2ccccc2)CC1,.,-2,0,0,3,3
CCOCCCNc1c2c(nc3cc(-c4ccc(F)cc4)nn13)CCC2,.,6,43*,3,-2,-4
C[C@H](CO)N1C[C@H](C)[C@H](CN(C)S(=O)(=O)c2ccc(F)cc2)Oc2cc(C#Cc3ccc(F)cc3)ccc2S1(=O)=O,-1,.,0,.,.,27*
COCC(=O)N1CC2(CN[C@@H](CO)c3c2c2ccc(OC)cc2n3C)C1,.,.,0,.,.,.
CN(C)S(=O)(=O)c1ccc(N=Cc2c(C(F)(F)F)[nH]n(C)c2=O)cc1,-3,-12,44*,1,3,2
COc1cc(/C=N/NC(=O)c2cc(C)oc2C)cc(OC)c1OC,.,-13,0,-5,0,-1
COC(=O)c1cccc(Nc2ccc([N+](=O)[O-])cn2)c1,2,6,1,1,0,0
O=C(NC(=S)Nc1ccc(CN2CCCCC2)cc1)c1ccco1,.,9,43*,1,-3,1
COc1ccc(S(=O)(=O)Nc2ccc3c(c2)CC(=O)N([C@H](C)CO)C[C@@H](C)[C@@H](CN(C)S(=O)(=O)c2cccs2)O3)cc1,0,.,0,.,.,0
C[C@@H]1CN([C@@H](C)CO)C(=O)c2cccc(NS(=O)(=O)c3ccccc3)c2O[C@H]1CN(C)S(=O)(=O)c1ccc(Cl)cc1,3,.,0,.,.,-1
CC(=O)N(C)C[C@@H]1Oc2ncc(C#CC3(O)CCCC3)cc2C(=O)N([C@H](C)CO)C[C@@H]1C,-2,.,-1,.,.,-1
C[C@@H](NC(=O)Cn1cnc2c(OCc3ccccc3)ncnc21)c1cccc2ccccc12,-4,-4,0,-2,26*,3
O=C1OC(Cc2ccccc2)(c2ccccc2)c2ccccc21 (configuration not stated),.,.,44*,.,.,.
Cc1ccc(C)c(OCC(=O)N2CCc3ccccc3C2)c1,3,-6,0,-2,-3,-3
SMILES,PglD DTNB,PvdQ inh,FGF22 binding,CDK5 p35 inh,dFosB activator,SIRT5 block
C[C@@H]1CN([C@@H](C)CO)C(=O)c2cccc(NC(=O)C3CCOCC3)c2O[C@@H]1CN(C)C(=O)Nc1cccc2ccccc12,2,.,-1,.,.,-1
Cc1ccc(C2CC(=O)C=C(NCC(C)C)C2)cc1 (configuration not stated),4,-12,0,-1,0,15*
Cc1ccc(-c2csc(NC(=O)CCCc3cccs3)n2)cc1,.,-5,.,1,10,.
NC(=S)c1cc2ccc(O)cc2oc1=O,.,-19,.,0,-7,.
CN1C(=O)c2cc(NS(=O)(=O)c3cccc(F)c3)ccc2OC[C@H]2O[C@H](CC(=O)NCCN3CCCCC3)CC[C@@H]21,-3,.,0,.,.,-4
Cc1cnc(CNC(=O)c2ccc3sc([C@@H]4O[C@H](CO)[C@H](O)[C@H](O)[C@H]4O)nc3c2)cn1,0,.,0,.,.,.
C[C@@H]1CN([C@@H](C)CO)C(=O)c2cc(NC(=O)Nc3ccc(F)cc3)ccc2O[C@@H]1CN(C)S(=O)(=O)c1ccc(Cl)cc1,-1,.,0,.,.,19*
COc1ccc(C(=O)N/C(=C\c2cn(C)c3ccccc23)C(=O)OCCN(C)C)cc1,.,9,28*,0,-2,3
CCOC(=O)[C@]12CCCC=C1N(Cc1ccccc1)C(=O)[C@H](CC(=O)NCc1ccc(C)o1)C2,.,.,0,.,.,-2
CC(=O)N1CCN(CC(=O)Nc2ccc3c(c2)CCC3)CC1,.,-9,44*,-2,-10,-1
CCC(C(=O)Nc1cccc(C(=O)O)c1C)c1ccccc1 (configuration not stated),.,-1,43*,2,-2,-1
O=C(COC(=O)Cn1cnc2ccccc21)Nc1cc2c(cc1Cl)C(=O)c1ccccc1C2=O,-5,-9,44*,1,-21,-4
CCCCNc1cc(=O)oc2ccccc12,.,15,.,0,-1,.
Cc1ccc(NC(=O)COCC(=O)Nc2ccc(F)cc2)cc1,3,-8,1,-2,-6,24*
O=C(C[C@H]1C[C@@H]2c3cc(NS(=O)(=O)c4ccc(F)cc4)ccc3O[C@@H]2[C@@H](CO)O1)NCc1ccncc1,-1,.,0,.,.,-1
CN(C)S(=O)(=O)c1cccc(NC(=O)c2cc3c(=O)n4ccccc4nc3s2)c1,.,1,0,-1,-15,16*
O=C(Nc1ccccc1C(=O)N1CCOCC1)C1CC(=O)N(c2ccc(F)cc2)C1 (configuration not stated),-12,-10,0,0,1,-2
